Structures are written as SMILES. Inconclusive results are not listed. Activity calls are given as the source filed them. Unless noted, calls come from the whole dose curve; as a rule, active = well fitted curve in the direction sought with a large enough effect; inconclusive = small, poorly fitted or top-dose-only effect, or another doubt; inactive = no such curve, though single readings can be large; an effect the other way counts as inactive or inconclusive.

For test [1], the target named is Cytochrome P450 1A2 (Homo sapiens) (UniProt P05177). As to the kind of experiment: p450-cyp1a2 (AID 410; calls by dose curve; note: potency is the fitted concentration of half-maximal effect). The essentials: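 Human CYP1A2 (20nM) demethylated Luciferin-ME at its Km (100uM) in 100mM KPO4. After 10 min compound preincubation, NADPH regeneration ran the reaction 60 min at room temperature. Luciferin was read by luminescence, normalized to 57 uM furafylline.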

The target of test [2] is Mitogen-activated protein kinase 10 (Mus musculus) (UniProt Q61831). The test can be described thus: JNK3 AlphaScreen Assay (AID 530; active = well fitted curve in either direction with a large enough effect, not every such curve was filed as active;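 note: kinase came from lysate of stimulated human HepG2 cells; signal reports phosphorylation of biotinylated GST-cJun 1-79 at Ser73 with 10 µM ATP; series mostly up to about 57 µM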). Put shortly: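 JNK3 came from HepG2 lysates pre-activated with IL-1beta and TNF-alpha and phosphorylated biotinylated GST-cJun (1-79) at 10 uM ATP, pH 7.6, room temperature. Compounds were titrated. AlphaScreen signal used anti-phospho-cJun (Ser73) antibody.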
Background: In Alpha technology, singlet oxygen from a donor bead excites a nearby acceptor bead.

Test [3] has as its target 3',5'-cyclic-AMP phosphodiesterase 4B (Homo sapiens) (UniProt Q07343). As to the kind of experiment: qHTS Assay for Inhibitors of PDE-IV (AID 607; active = well fitted activation curve with a large enough effect in the main read-out, with a control signal flat, not every such curve was filed as active; note: potency is the fitted concentration of half-maximal effect). The essentials:
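The readout is membrane depolarisation from a cAMP-sensing CNG channel, detected with a potential dye at ex 535/em 590. Cells were HEK293-derived (endogenous PDE-IV) at 1000 cells/well, titrated up to 22.9 uM final.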
A general note: In qHTS, concentration-response curves come from the screen itself.

Test [4] has as its target Cytochrome P450 2C9 (Homo sapiens) (UniProt P11712). The test can be described thus: qHTS Assay for Inhibitors and Substrates of Cytochrome P450 2C9 (AID 883). Note: nearly all actives have a fitted effect of over 60% in size. Note: potency is the fitted concentration of half-maximal effect. The essentials:
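Human CYP2C9 (10nM) hydroxylated Luciferin-H (100uM, at its KM) to luciferin in 25mM KPO4. Compound was preincubated 10 min at 37C, then NADPH regeneration started a 60 min reaction at 37C. Luminescence was read after detection reagent, normalized to 57uM sulphaphenazole.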

For test [5], the target named is Cytochrome P450 3A4 (Homo sapiens) (UniProt P08684). As to the kind of experiment: qHTS Assay for Activators of Cytochrome P450 3A4 (AID 885). Note: nearly all actives have a fitted effect of over 65% in size. Put shortly:
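Steps: enzyme/substrate mix dispensed; compound added, 10 min RT; NADPH regeneration solution added, 60 min RT; luciferin detection buffer stops reaction; 20 min later luminescence measured.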

For test [6] the target is unchanged. As to the kind of experiment: qHTS Assay for Inhibitors and Substrates of Cytochrome P450 3A4 (AID 884). Note: potency is the fitted concentration of half-maximal effect; nearly all actives have a fitted effect of over 50% in size. The essentials:
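20 nM human CYP3A4 with 25 uM Luciferin-PPXE (at KM) in 200 mM KPO4, preincubated 10 min with compound; NADPH regeneration started a 60 min RT reaction. Luciferin detected by luminescence, normalized to 57 uM ketoconazole as full inhibition.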

Test [7] concerns the target Cytochrome P450 2C19 (Homo sapiens) (UniProt P33261). As to the kind of experiment: qHTS Assay for Inhibitors and Substrates of Cytochrome P450 2C19 (AID 899). Note: nearly all actives have a fitted effect of over 60% in size. Note: potency is the fitted concentration of half-maximal effect. Put shortly:
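Human CYP2C19 (5nM) with Luciferin-H EGE at 10uM (its KM) in 50mM KPO4 was preincubated with compound for 10 min at 37C. NADPH regeneration started a 60 min 37C reaction. Luciferin was read by luminescence, normalized to 57uM ketoconazole.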

For test [8], the target named is Cytochrome P450 2D6 (Homo sapiens) (UniProt P10635). As to the kind of experiment: qHTS Assay for Inhibitors and Substrates of Cytochrome P450 2D6 (AID 891). Note: nearly all actives have a fitted effect of over 60% in size. Note: potency is the fitted concentration of half-maximal effect. Put shortly: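 Human CYP2D6 (5 nM) with 30 uM Luciferin-ME EGE (at Km) in 100 mM KPO4, compound preincubated 10 min, then NADPH regeneration system for 60 min at room temperature. Luciferin read by luminescence; normalized to 1.43 uM quinidine.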
Cytochrome P450 2D6 (Homo sapiens), sequence (P10635 whole entry, looked up): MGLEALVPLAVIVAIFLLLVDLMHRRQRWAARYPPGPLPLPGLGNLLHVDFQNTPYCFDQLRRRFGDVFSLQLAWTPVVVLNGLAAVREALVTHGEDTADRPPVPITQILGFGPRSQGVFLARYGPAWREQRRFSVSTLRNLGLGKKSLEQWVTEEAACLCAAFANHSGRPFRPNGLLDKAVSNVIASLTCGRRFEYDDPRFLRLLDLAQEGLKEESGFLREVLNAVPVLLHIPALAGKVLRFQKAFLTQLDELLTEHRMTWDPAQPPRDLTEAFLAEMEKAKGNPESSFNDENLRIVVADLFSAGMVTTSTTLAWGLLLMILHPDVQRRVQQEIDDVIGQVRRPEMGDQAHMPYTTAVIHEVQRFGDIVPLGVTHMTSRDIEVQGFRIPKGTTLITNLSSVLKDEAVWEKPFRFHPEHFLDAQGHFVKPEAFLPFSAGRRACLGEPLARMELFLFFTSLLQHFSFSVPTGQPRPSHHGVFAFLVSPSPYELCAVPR

Cytochrome P450 2C9 (Homo sapiens), sequence (P11712 whole entry, looked up): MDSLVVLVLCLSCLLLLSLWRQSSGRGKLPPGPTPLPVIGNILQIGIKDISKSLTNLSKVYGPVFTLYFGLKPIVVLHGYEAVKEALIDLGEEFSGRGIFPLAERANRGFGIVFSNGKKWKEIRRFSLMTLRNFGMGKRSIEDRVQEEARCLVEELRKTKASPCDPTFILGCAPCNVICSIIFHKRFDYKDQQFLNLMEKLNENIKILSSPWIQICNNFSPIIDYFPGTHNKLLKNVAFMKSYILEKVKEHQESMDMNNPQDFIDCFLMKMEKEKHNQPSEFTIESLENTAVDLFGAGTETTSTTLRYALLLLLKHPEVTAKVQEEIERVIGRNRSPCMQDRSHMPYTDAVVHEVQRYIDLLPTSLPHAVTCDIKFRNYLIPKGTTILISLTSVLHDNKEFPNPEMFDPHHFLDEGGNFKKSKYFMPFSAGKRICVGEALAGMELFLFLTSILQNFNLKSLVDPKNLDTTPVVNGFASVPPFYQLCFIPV
Cytochrome P450 3A4 (Homo sapiens), sequence (P08684 whole entry, looked up): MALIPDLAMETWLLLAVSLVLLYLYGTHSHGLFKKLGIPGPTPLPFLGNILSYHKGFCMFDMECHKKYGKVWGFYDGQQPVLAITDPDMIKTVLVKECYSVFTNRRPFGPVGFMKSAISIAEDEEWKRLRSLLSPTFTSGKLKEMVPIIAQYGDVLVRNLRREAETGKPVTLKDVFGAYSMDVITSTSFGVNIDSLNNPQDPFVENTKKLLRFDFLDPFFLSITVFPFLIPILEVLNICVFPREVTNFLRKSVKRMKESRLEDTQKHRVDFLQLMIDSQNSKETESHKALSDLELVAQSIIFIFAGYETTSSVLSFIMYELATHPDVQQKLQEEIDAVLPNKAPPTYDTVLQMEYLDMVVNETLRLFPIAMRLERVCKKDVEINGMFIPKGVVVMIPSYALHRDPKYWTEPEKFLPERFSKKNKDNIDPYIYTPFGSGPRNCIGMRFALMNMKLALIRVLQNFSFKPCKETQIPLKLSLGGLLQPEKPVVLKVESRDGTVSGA
3',5'-cyclic-AMP phosphodiesterase 4B (Homo sapiens), sequence (Q07343 whole entry, looked up): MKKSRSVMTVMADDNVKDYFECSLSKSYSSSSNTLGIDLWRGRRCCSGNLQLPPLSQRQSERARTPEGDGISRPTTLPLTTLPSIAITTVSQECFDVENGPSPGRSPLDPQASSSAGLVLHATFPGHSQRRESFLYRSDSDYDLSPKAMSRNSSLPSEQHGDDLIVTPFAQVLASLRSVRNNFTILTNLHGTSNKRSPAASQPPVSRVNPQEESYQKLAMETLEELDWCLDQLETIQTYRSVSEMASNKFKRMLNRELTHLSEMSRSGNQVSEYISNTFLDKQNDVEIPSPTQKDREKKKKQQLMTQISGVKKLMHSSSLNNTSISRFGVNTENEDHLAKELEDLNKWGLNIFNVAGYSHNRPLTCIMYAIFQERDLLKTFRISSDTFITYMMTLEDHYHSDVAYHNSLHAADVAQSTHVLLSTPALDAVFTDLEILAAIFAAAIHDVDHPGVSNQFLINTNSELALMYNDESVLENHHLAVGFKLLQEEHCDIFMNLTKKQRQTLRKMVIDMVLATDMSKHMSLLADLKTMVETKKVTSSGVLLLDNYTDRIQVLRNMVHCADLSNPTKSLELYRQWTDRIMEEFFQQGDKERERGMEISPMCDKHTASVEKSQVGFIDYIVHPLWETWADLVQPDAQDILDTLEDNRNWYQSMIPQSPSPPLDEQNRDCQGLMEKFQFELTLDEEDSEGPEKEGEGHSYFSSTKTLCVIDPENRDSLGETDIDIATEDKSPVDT
Cytochrome P450 1A2 (Homo sapiens), sequence (P05177 whole entry, looked up): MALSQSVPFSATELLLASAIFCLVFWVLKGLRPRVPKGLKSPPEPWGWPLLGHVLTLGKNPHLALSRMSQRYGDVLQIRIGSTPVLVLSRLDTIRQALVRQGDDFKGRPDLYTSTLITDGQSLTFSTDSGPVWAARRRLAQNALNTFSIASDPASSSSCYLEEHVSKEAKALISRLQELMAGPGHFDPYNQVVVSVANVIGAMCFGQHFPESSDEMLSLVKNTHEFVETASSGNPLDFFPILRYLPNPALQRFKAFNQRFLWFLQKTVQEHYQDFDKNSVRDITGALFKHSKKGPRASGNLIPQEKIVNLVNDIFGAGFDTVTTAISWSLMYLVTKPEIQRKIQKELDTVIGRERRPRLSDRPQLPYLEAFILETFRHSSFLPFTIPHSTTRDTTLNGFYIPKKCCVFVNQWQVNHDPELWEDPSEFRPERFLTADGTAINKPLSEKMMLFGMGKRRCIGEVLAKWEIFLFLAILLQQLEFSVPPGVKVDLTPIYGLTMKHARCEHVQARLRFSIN
Cytochrome P450 2C19 (Homo sapiens), sequence (P33261 whole entry, looked up): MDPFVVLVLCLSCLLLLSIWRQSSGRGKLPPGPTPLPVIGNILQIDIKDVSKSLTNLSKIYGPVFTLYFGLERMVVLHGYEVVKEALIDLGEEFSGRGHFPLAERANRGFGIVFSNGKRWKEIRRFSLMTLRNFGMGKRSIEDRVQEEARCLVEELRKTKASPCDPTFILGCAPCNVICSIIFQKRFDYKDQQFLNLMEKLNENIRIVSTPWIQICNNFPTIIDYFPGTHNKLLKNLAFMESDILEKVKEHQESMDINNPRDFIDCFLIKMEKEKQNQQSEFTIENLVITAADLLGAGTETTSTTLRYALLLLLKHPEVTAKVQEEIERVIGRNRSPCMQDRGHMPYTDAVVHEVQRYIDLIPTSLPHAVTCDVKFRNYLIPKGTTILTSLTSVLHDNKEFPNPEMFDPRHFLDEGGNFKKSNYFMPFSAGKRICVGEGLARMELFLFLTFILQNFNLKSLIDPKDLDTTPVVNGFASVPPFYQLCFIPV

Regarding `COC(=O)[C@@]1(Cc2ccc(F)cc2)[C@H]2c3cc(C(=O)N4CCCC4)n(Cc4ccccn4)c3C[C@H]2CN1C(=O)c1ccccc1`, the Potency in test [1] is 20 µM (active); in test [4], 2 µM (active). The Potency entry in test [2], in test [3] and in test [5] was “inactive” each time.
For `COC(=O)[C@@]1(Cc2ccc(OC)cc2)[C@H]2c3cc(C(=O)N4CCCC4)n(CCc4c[nH]c5cc(F)ccc45)c3C[C@H]2CN1C(=O)c1ccccc1`, the Potency is 39.8 µM (active) in test [1], 3.16 µM (active) in test [4], 1.26 µM (active) in test [6] and 3.98 µM (active) in test [7]. In addition, the Potency entry in test [2], in test [3] and in test [5] was “inactive” in each case.
`COC(=O)[C@@]1(Cc2ccc(F)cc2)[C@H]2c3cc(C(=O)N4CCCC4)n(CCCNc4ncc(C(F)(F)F)cc4Cl)c3C[C@H]2CN1C(=O)c1ccccc1`: the Potency result in test [1], in test [2], in test [3] and in test [5] was “inactive” each time. The Potency in test [4] was 3.16 µM (active); in test [6], 2.51 µM (active).
Regarding `C[C@@H](C(=O)Nc1ccc2ccccc2c1)[C@@H]1C[C@@]1(C)[C@@H](NS(=O)(=O)c1ccc(-c2ccccc2)cc1)c1ccccc1`, in test [1], the Potency was 12.6 µM (active). For the same compound, the Potency result in test [2] and in test [3] was “inactive” each time.
Turning to `COC(=O)[C@@]1(Cc2ccc(F)cc2)[C@H]2c3cc(C(=O)N(C)C)n(C)c3C[C@H]2CN1C(=O)c1ccccc1`, the Potency in test [1] is 31.6 µM (active). Besides, the Potency result in test [2] and in test [3] was “inactive” each time.
As for `C[C@@H](C(=O)NCc1cccc2ccccc12)[C@H]1C[C@]1(C)[C@H](NC(=O)OCc1ccccc1)c1ccccc1`, the Potency in test [1] was 25.1 µM (active); in test [4], 3.16 µM (active); in test [6] it was 0.398 µM (active); in test [7] it was 2.51 µM (active). Besides, the Potency entry in test [2], in test [3] and in test [5] was “inactive” in each case.
For the compound `COC(=O)[C@@]1(Cc2ccc(F)cc2)[C@H]2c3cc(C(=O)N(C)C)n(Cc4cccc5ccccc45)c3C[C@H]2CN1C(=O)c1ccccc1`, the Potency in test [1] is 6.31 µM (active). Moreover, the Potency entry in test [2] and in test [3] was “inactive” each time.
In the case of `COC(=O)[C@@]1(Cc2ccc(F)cc2)[C@H]2c3cc(C(=O)N4CCCC4)n(CCc4c[nH]c5ccccc45)c3C[C@H]2CN1C(=O)c1ccccc1`, the Potency entry in test [1], in test [2], in test [3] and in test [5] was “inactive” throughout. Besides, the Potency in test [4] was 2.51 µM (active).
Take `Cc1cc(CNC(=O)[C@@H]2C[C@H]2[C@@H](NP(=O)(c2ccccc2)c2ccccc2)c2ccccc2)nn1C`: the Potency entry in test [1], in test [2], in test [3] and in test [5] was “inactive” each time. For the same compound, in test [6], the Potency was 0.398 µM (active).
Turning to `COC(=O)[C@@H]1C[C@H]1[C@@H](NC(=O)OCc1ccccc1)c1ccccc1`, the results for the Potency in test [1], in test [4] and in test [7] were 0.2 µM (active), 20 µM (active) and 2.51 µM (active), respectively. The Potency result in test [2] and in test [3] was “inactive” each time.
Take `COCC1C2CC[C@H]3C(OCc4ccc(OC)cc4)OC[C@]4(C)[C@H]3C2=C(CN4C(=O)OC(C)(C)C)[C@H](C)C1COC` (some centres undefined): the Potency in test [1] was 15.8 µM (active); in test [6], 1.58 µM (active). Further, the Potency entry in test [2], in test [3] and in test [5] was “inactive” in each case.
Take `CC(C)[C@@H](CC(=O)N[C@@H]1CCCC[C@H]1C(=O)N[C@H](CC(=O)N[C@@H](CCC(=O)O)CC(=O)O)Cc1c[nH]c2ccccc12)NC(=O)C[C@H](Cc1c[nH]c2ccccc12)NC(=O)[C@@H]1CCCC[C@H]1N`: the Potency result in test [1], in test [2], in test [3], in test [4], in test [8] and in test [7] was “inactive” in each case.
Consider `CNC(=O)[C@H](C)[C@@H]1C[C@@]1(C)[C@@H](NC(=O)OCc1ccccc1)c1ccccc1`, for which the Potency in test [1] was 20 µM (active); in test [6], 2.51 µM (active); in test [8], 3.16 µM (active); in test [7] it was 0.631 µM (active). For the same compound, the Potency entry in test [2], in test [3] and in test [5] was “inactive” in each case.
As for `COC(=O)[C@@]1(Cc2ccccc2)[C@H]2c3cc(C(=O)N4CCCC4)n(Cc4nc5ccccc5[nH]4)c3C[C@H]2CN1C(=O)c1ccccc1`, the Potency in test [1] was 12.6 µM (active); in test [6], 1.26 µM (active); in test [8], 7.94 µM (active). Further, the Potency entry in test [2], in test [3] and in test [5] was “inactive” throughout.
As to `COC(=O)[C@@]1(Cc2ccc(F)cc2)[C@H]2c3cc(C(=O)N(C)C)n(CCCNc4ccc(C(F)(F)F)cc4Cl)c3C[C@H]2CN1C(=O)c1ccccc1`, the Potency entry in test [1], in test [2], in test [3] and in test [5] was “inactive” throughout. Moreover, the Potency in test [6] was 1.58 µM (active).
`COC(=O)[C@@]1(Cc2ccc(F)cc2)[C@H]2c3cc(C(=O)N4CCCC4)n(Cc4ccc(Cl)c(C(F)(F)F)c4)c3C[C@H]2CN1C(=O)c1ccccc1`: the Potency entry in test [1], in test [2], in test [3] and in test [5] was “inactive” throughout. Further, the Potency in test [6] was 2.51 µM (active).
With `CCCCCCN(C(=O)CCCCCN1C(=O)NC(c2ccc(-c3ccccc3)cc2)C(C(=O)OCc2ccccc2)=C1C)C(C(=O)NCCCC)c1ccc(OCC(=O)OC)c(C(=O)OC)c1` (centres undefined), the Potency in test [1] was 12.6 µM (active); in test [4], 0.158 µM (active). For the same compound, the Potency entry in test [2], in test [3], in test [8] and in test [7] was “inactive” throughout.
In the case of `C[C@@H](C(=O)Nc1ccc2ccccc2c1)[C@@H]1C[C@@]1(C)[C@@H](N)c1ccccc1`, the values for the Potency in test [1] and in test [6] were 15.8 µM (active) and 7.94 µM (active), respectively. For the same compound, the Potency entry in test [2], in test [3] and in test [5] was “inactive” each time.
In the case of `COC(=O)C1(Cc2ccccc2)C2c3cc(C(=O)N4CCCC4)n(Cc4ccc(OC(F)(F)F)cc4)c3CC2CN1C(=O)c1ccccc1` (centres undefined), the Potency entry in test [1], in test [2], in test [3] and in test [5] was “inactive” each time. The Potency in test [6] was 3.16 µM (active).
Turning to `C[C@@H](C(=O)Nc1ccc2ccccc2c1)[C@H]1C[C@]1(C)[C@H](NC(=O)OCc1ccccc1)c1ccccc1`, the Potency is 3.98 µM (active) in test [1] and 2.51 µM (active) in test [6]. Also, the Potency entry in test [2], in test [3] and in test [5] was “inactive” each time.
With `COC(=O)[C@@]1(Cc2ccc(OC)cc2)[C@H]2c3cc(C(=O)N4CCCC4)n(CCn4cc([N+](=O)[O-])nc4C)c3C[C@H]2CN1C(=O)c1ccccc1`, the Potency result in test [1], in test [2], in test [3] and in test [5] was “inactive” each time. In addition, the Potency in test [6] was 3.98 µM (active).
For `CC(=O)N[C@H](c1ccccc1)[C@@]1(C)C[C@@H]1[C@@H](C)C(=O)Nc1ccc2ccccc2c1`, the Potency was 15.8 µM (active) in test [1], 7.94 µM (active) in test [6], 2 µM (active) in test [8] and 5.01 µM (active) in test [7]. The Potency result in test [2], in test [3] and in test [5] was “inactive” each time.
For `C=C1C(=O)C=C2CN(C(=O)c3ccccc3)[C@@](Cc3ccc(OC)cc3)(C(=O)OC)[C@@H]12`, the Potency in test [1] is 15.8 µM (active); in test [3], 1.58 µM (active); in test [6], 1.58 µM (active). The Potency entry in test [2] and in test [5] was “inactive” each time.
For `CCC[C@@H]1C[C@@]1(CCC)C(NC(=O)c1cccs1)c1ccc(Cl)cc1` (some centres undefined), the Potency in test [1] was 10 µM (active); in test [6], 6.31 µM (active). In addition, the Potency result in test [2], in test [3] and in test [5] was “inactive” throughout.
Regarding `COC(=O)[C@@]1(Cc2ccccc2)[C@H]2c3cc(C(=O)N4CCCC4)n(CCc4ccccn4)c3C[C@H]2CN1C(=O)c1ccccc1`, the Potency entry in test [1], in test [2], in test [3] and in test [5] was “inactive” throughout. In addition, the Potency in test [6] is 2 µM (active).
Consider `C[C@@H](C(=O)Nc1ccc2ccccc2c1)[C@H]1C[C@]1(C)[C@H](NC(=O)Oc1ccc(F)cc1)c1ccccc1`, for which the Potency entry in test [1], in test [2], in test [3] and in test [5] was “inactive” throughout. The Potency was 0.794 µM (active) in test [6] and 2.51 µM (active) in test [8].
As for `COC(=O)C1(Cc2ccccc2)C=C2C(=C(C(C)C)C(=O)C2C)CN1` (centres undefined), the Potency in test [1] is 15.8 µM (active); in test [6] it was 7.94 µM (active). Further, the Potency result in test [2], in test [3] and in test [5] was “inactive” each time.
For `CCCC1(C(=O)OC)C=C2C(=C(c3ccccc3)C(=O)C2C)CN1` (centres undefined), the Potency is 15.8 µM (active) in test [1], 5.01 µM (active) in test [4] and 7.94 µM (active) in test [7]. Further, the Potency result in test [2], in test [3] and in test [5] was “inactive” each time.
Take `OC[C@@H]1O[C@@H](n2cnc3c(NCc4ccco4)ncnc32)[C@H](O)[C@H]1O`: the Potency result in test [1], in test [2], in test [3], in test [4], in test [8] and in test [7] was “inactive” throughout.
